From PubChem BioAssay (NCI)
About 83,000 compounds went through this panel and 20% of them were active in at least one assay; those are over-represented in the sample as a whole.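 Negative percent growth values reflect cell death: -40 means 40% of the cells present at the start died, and -100 means all died.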 Calls of active or inactive are those of the source. How the source made its calls: active means growth percent below 10; inactive means the rest.

Assays:
Experiment in all cases: NCI-60 one-dose screen, 48 h (100 = growth as untreated, 0 = no growth, -100 = all killed)
Details in all cases: 10 µM unless noted
T-47D breast = tested on: T-47D breast
BT-549 breast = tested on: BT-549 breast
MDA-MB-435 melanoma = tested on: MDA-MB-435 melanoma
SW-620 colon = tested on: SW-620 colon
MCF7 breast = tested on: MCF7 breast
HCT-116 colon = tested on: HCT-116 colon
HCC-2998 colon = tested on: HCC-2998 colon
KM12 colon = tested on: KM12 colon

Measured: growth

CCCCc1ccc(C(N)=O)nc1
active: SW-620 colon -90%
inactive: T-47D breast 101% | BT-549 breast 97.8% | MDA-MB-435 melanoma 106% | MCF7 breast 86.9% | HCT-116 colon 99.4% | HCC-2998 colon 110% | KM12 colon 100%

CCOC(=O)C(C(=O)OCC)C1CCCCC1
inactive: T-47D breast 100% | BT-549 breast 104% | MDA-MB-435 melanoma 101% | SW-620 colon 104% | MCF7 breast 98.6% | HCT-116 colon 104% | HCC-2998 colon 111% | KM12 colon 105%

ICCC(c1ccccc1)(c1ccccc1)c1ccccc1
inactive: T-47D breast 39.2% | BT-549 breast 54.6% | MDA-MB-435 melanoma 35.9% | SW-620 colon 80.7% | MCF7 breast 35.1% | HCT-116 colon 33.2% | KM12 colon 57.7%

Cc1ccc(C(=O)Cc2ccccc2)c(O)c1
inactive: T-47D breast 95.8% | BT-549 breast 105% | MDA-MB-435 melanoma 115% | SW-620 colon 105% | MCF7 breast 99.9% | HCT-116 colon 108% | KM12 colon 110%

COc1ccc(-c2cnc(SCC(=O)Nc3ccc(-c4nc5ccccc5s4)cc3)n2-c2ccc(OC)cc2)cc1
inactive: T-47D breast 93.1% | BT-549 breast 108% | MDA-MB-435 melanoma 114% | SW-620 colon 110% | MCF7 breast 47.4% | HCT-116 colon 107% | KM12 colon 113%

COc1ccc(CNC(=O)c2c(C)n([O-])c3ccc(OC)cc3[n+]2=O)cc1
inactive: T-47D breast 115% | BT-549 breast 83.5% | MDA-MB-435 melanoma 115% | SW-620 colon 107% | MCF7 breast 101% | HCT-116 colon 106% | KM12 colon 97.1%

Cc1cnc2nc(-c3ccc(N(C)C)cc3)cn2c1
inactive: T-47D breast 89.8% | BT-549 breast 112% | MDA-MB-435 melanoma 96.3% | SW-620 colon 116% | MCF7 breast 92.1% | HCT-116 colon 97.2% | HCC-2998 colon 111% | KM12 colon 104%

COc1cccc(/C=N/Nc2nc3ccccc3s2)c1OC
inactive: T-47D breast 67.5% | BT-549 breast 78.5% | MDA-MB-435 melanoma 91.5% | SW-620 colon 96.7% | MCF7 breast 63.2% | HCT-116 colon 42.5% | KM12 colon 70.5%

O=c1[nH]c(SCc2ccccc2)nc2nc(Nc3ccc(NC(=S)Nc4ccccc4)cc3)nc(-c3ccc(O)cc3O)c12
inactive: T-47D breast 73.1% | BT-549 breast 91.7% | MDA-MB-435 melanoma 104% | SW-620 colon 96.8% | MCF7 breast 99.2% | HCT-116 colon 102% | HCC-2998 colon 98.6% | KM12 colon 89.4%

Cc1ccc2nc(SCC(=O)Nc3ccc(-c4nc5ccccc5s4)c(Cl)c3)[nH]c2c1
inactive: T-47D breast 99.2% | BT-549 breast 103% | MDA-MB-435 melanoma 111% | SW-620 colon 111% | MCF7 breast 90.6% | HCT-116 colon 101% | KM12 colon 115%

O=C1C=CC(=O)N1c1ccccn1
inactive: T-47D breast 106% | BT-549 breast 104% | MDA-MB-435 melanoma 116% | SW-620 colon 101% | MCF7 breast 100% | HCT-116 colon 96.8% | KM12 colon 107%

CC1CN(C2CCCCC2)C(=O)NC1=O (stereo not drawn)
inactive: T-47D breast 93% | BT-549 breast 104% | MDA-MB-435 melanoma 112% | SW-620 colon 102% | MCF7 breast 101% | HCT-116 colon 101% | KM12 colon 111%

COc1ccc(CNC(=O)c2c(C)n([O-])c3ccccc3[n+]2=O)cc1
inactive: T-47D breast 81.3% | BT-549 breast 76.8% | MDA-MB-435 melanoma 124% | SW-620 colon 108% | MCF7 breast 91% | HCT-116 colon 97.9% | KM12 colon 131%

Cc1ccccc1NC(=O)NC(CC(N)=O)c1ccc2c(c1)nc(-c1cccc(Oc3ccc(C(C)(C)C)cc3)c1)n2CCCN1CCCCC1C (stereo not drawn)
inactive: T-47D breast 47.4% | BT-549 breast 93.7%
active: MDA-MB-435 melanoma -53.7% | SW-620 colon -62.2% | MCF7 breast -76.3% | HCT-116 colon -73.7% | KM12 colon -35.3%

O=C(O)CNC(=O)C1(N2C(=O)c3ccccc3C2=O)CCCC1
inactive: T-47D breast 102% | BT-549 breast 101% | MDA-MB-435 melanoma 96.3% | SW-620 colon 110% | MCF7 breast 92% | HCT-116 colon 103% | HCC-2998 colon 104% | KM12 colon 118%

Nc1nc(Nc2ccccc2SSc2ccccc2Nc2nc(N)nc(-c3cccc(Cl)c3)n2)nc(-c2cccc(Cl)c2)n1
inactive: T-47D breast 68.9% | BT-549 breast 94.3% | MDA-MB-435 melanoma 101% | SW-620 colon 104% | MCF7 breast 82.8% | HCT-116 colon 90.9% | HCC-2998 colon 110% | KM12 colon 77%

C[C@]12CCC(=O)C=C1CC[C@H]1[C@@H]3C[C@@H](O)[C@](O)(C(=O)CO)[C@@]3(C)C[C@H](O)[C@@]12F
inactive: T-47D breast 103% | BT-549 breast 99.4% | MDA-MB-435 melanoma 99.7% | SW-620 colon 95.5% | MCF7 breast 86.1% | HCT-116 colon 90.6% | KM12 colon 102%

Cc1n(Cc2ccc3ccccc3c2)c2ccccc2[n+]1Cc1ccc2ccccc2c1
active: T-47D breast -3.2% | BT-549 breast -79.7% | MDA-MB-435 melanoma -72.8% | SW-620 colon -60.7% | MCF7 breast -70.9% | HCT-116 colon -91% | HCC-2998 colon -87% | KM12 colon -77.7%

COc1ccc2ncccc2c1Cc1c(OC)ccc2ncccc12
inactive: T-47D breast 59.8% | BT-549 breast 90.3% | MDA-MB-435 melanoma 12.4% | SW-620 colon 40.5% | MCF7 breast 57% | HCT-116 colon 59.2% | KM12 colon 52.1%

O=C(N/N=C/c1cccc(O)c1O)c1ccccc1
active: MCF7 breast 3.07% | HCT-116 colon 9.39% | HCC-2998 colon 8.51%
inactive: T-47D breast 15.5% | BT-549 breast 31.3% | MDA-MB-435 melanoma 28.8% | SW-620 colon 33.5% | KM12 colon 25.9%

COc1cc(C(=O)/C=C/c2cccc(Nc3ccnc4cc(Cl)ccc34)c2)cc(OC)c1OC
inactive: HCC-2998 colon 40.1%
active: T-47D breast -46.4% | BT-549 breast -27.9% | MDA-MB-435 melanoma -16.1% | SW-620 colon -51.5% | MCF7 breast -40.3% | HCT-116 colon -62.5% | KM12 colon -8.69%

COc1cc(/C=C\C(C)=N\Nc2ccccc2)ccc1O
inactive: T-47D breast 68% | BT-549 breast 102% | MDA-MB-435 melanoma 69.7% | SW-620 colon 106% | MCF7 breast 82.4% | HCT-116 colon 91.4% | KM12 colon 52.8%

COc1cc(NC(=O)NCc2ccco2)ccc1-c1ccc(NC(=O)NCc2ccco2)cc1OC
inactive: T-47D breast 40.9% | BT-549 breast 81.7% | MDA-MB-435 melanoma 76.5% | SW-620 colon 72.6% | MCF7 breast 44.7% | HCT-116 colon 35.2% | KM12 colon 47.8%

CC[C@@H](C)/C=C(C)/C=C/C(O)=C1\C(=O)N[C@@H](Cc2ccc(OC(=O)[C@@](OC)(c3ccccc3)C(F)(F)F)cc2)C1=O
inactive: T-47D breast 113% | BT-549 breast 88.8% | MDA-MB-435 melanoma 101% | SW-620 colon 96.7% | MCF7 breast 99.8% | HCT-116 colon 91% | KM12 colon 91.1%

O=C(CSc1ncc(-c2ccccc2)n1-c1ccccc1)Nc1ccc(-c2nc3ccccc3s2)cc1
inactive: T-47D breast 56.3% | BT-549 breast 103% | MDA-MB-435 melanoma 55.9% | SW-620 colon 64.4% | MCF7 breast 31.2% | HCT-116 colon 42.1% | KM12 colon 51.1%

NC(=N\N=C/Cc1ccccc1)/C(N)=N\N=C\Cc1ccccc1
inactive: T-47D breast 91.7% | BT-549 breast 104% | MDA-MB-435 melanoma 107% | SW-620 colon 104% | MCF7 breast 101% | HCT-116 colon 108% | KM12 colon 104%

CC(=O)c1ccc(NS(=O)(=O)c2ccc([N+](=O)[O-])cc2)cc1
inactive: T-47D breast 86.3% | BT-549 breast 102% | MDA-MB-435 melanoma 122% | SW-620 colon 108% | MCF7 breast 99.3% | HCT-116 colon 102% | KM12 colon 111%

CN(C)CCCN=c1cc2c(=O)n(CCCN(C)C)c(=O)c3c(NCCCN(C)C)cc4c(O)n(CCCN(C)C)c(=O)c1c4c3-2
active: T-47D breast -1.16% | MDA-MB-435 melanoma -52.8% | SW-620 colon -14.6% | MCF7 breast 0.771% | HCT-116 colon -29.7% | KM12 colon 3.01%
inactive: BT-549 breast 37% | HCC-2998 colon 13.8%

C=CCN(/C=C/CN(CC=C)CC=C)CC=C
inactive: T-47D breast 101% | BT-549 breast 100% | MDA-MB-435 melanoma 105% | SW-620 colon 102% | MCF7 breast 97% | HCT-116 colon 102% | HCC-2998 colon 110% | KM12 colon 105%

Cc1sc2nc3c4ccccc4c(NCCCN(C)C)nn3c(=O)c2c1C
inactive: T-47D breast 85.2% | BT-549 breast 66.7% | MDA-MB-435 melanoma 24.8% | MCF7 breast 23.8% | HCT-116 colon 36.1% | KM12 colon 31.5%
active: SW-620 colon -43.7%

Nc1ccc(N=Nc2ccccc2)cc1[N+](=O)[O-]
inactive: T-47D breast 59.8% | BT-549 breast 85.4% | MDA-MB-435 melanoma 101% | SW-620 colon 93.1% | MCF7 breast 24.1% | HCT-116 colon 91.4% | HCC-2998 colon 103% | KM12 colon 53.2%

CC(=O)OCC(=O)[C@@]1(O)CC[C@H]2[C@@H]3CCC4=CC(=O)CC[C@]4(C)[C@@]3(F)[C@@H](O)C[C@@]21C
inactive: T-47D breast 109% | BT-549 breast 103% | MDA-MB-435 melanoma 115% | SW-620 colon 98.3% | MCF7 breast 87.3% | HCT-116 colon 106% | KM12 colon 109%

O=C(NC1CCCCC1)c1ccc(Nc2ncnc3c2cnn3-c2ccccc2)cc1
inactive: T-47D breast 76.8% | BT-549 breast 59.8% | MDA-MB-435 melanoma 81.2% | SW-620 colon 72.9% | MCF7 breast 82.8% | HCT-116 colon 37.6% | KM12 colon 88.5%
